APE1 inh – APE1 (human) endonuclease inhibition | P27695 | recombinant APE1, TAMRA/BHQ-2 abasic DNA cleavage fluorescence | Potency, µM (doses to about 65.8 µM), inactives show top-dose activity change, negative = inhibition, most hits filed as inhibitors | 350,000 compounds, 0.35% hits | AID 2517;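 note: plate controls were vehicle for no effect and reference inhibitor for full effect; nearly all actives have a fitted effect of over 55% in size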
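Quantitative HTS: incision of a TAMRA/BHQ-2 double-stranded substrate bearing a tetrahydrofuran abasic site by 0.75 nM APE1 raises fluorescence. Substrate 50 nM final, added after 15 min compound preincubation at room temperature; progress as third-minus-first kinetic read difference.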
TDP1 inh – blocks human tyrosyl-DNA phosphodiesterase 1; 350,000 compounds, 0.28% hits; Potency, µM (titrated, usually from 130 µM), for the others: at the highest dose activity change, negative = inhibition, actives largely listed as inhibitors; recombinant TDP1, AlphaScreen DNA substrate cleavage; AID 485290; note: nearly all actives have a fitted effect of over 40% in size
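Tdp1 1 nM final; 15 min RT w/ cpd; substrate 15 nM, 5 min; beads 10 ug/ml, 10 min; AlphaScreen read. Neg ctrl: no enzyme.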
GCN5L2 inh – inhibitors of human GCN5L2 histone acetyltransferase; Q92830; GCN5L2 HAT assay, ThioGlo1 CoA-SH fluorescence; Potency, µM (series often up to 58.9 µM), inactives show at the highest dose activity change, negative = inhibition, hits mostly inhibitors; 390,000 compounds, 0.21% hits; AID 504327
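Enzyme at 20nM final was mixed with library compounds for 15 min at room temperature. Peptide H3(1-25) at 75uM, acetyl-CoA at 70uM and ThioGlo1 at 50uM were then added. Plates were read immediately and after 20 min (Ex340nm/Em540nm).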
RECQ1 inh – inhibitors of human RECQ1 DNA helicase. Potency, µM (top dose mostly 57.3 µM), inactives show at the top dose activity, negative = inhibition, hits mostly inhibitors. P46063. 240,000 compounds, 0.54% hits. RECQ1 DNA unwinding, red fluorescence kinetic read;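 note: plate controls were vehicle for no effect and no enzyme for full effect; nearly all actives have a fitted effect of over 30% in size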
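50 nM RECQ1T1 preincubated 15 min with compound in Tris pH 8.0 buffer with MgCl2, DTT, Tween-20 and 2.5 ug/ml poly(dI-dC); started with 200 nM TAMRA/BHQ-2 forked duplex and 2 mM ATP. Unwinding read as fluorescence (525/598 nm), two reads 2 h apart.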
BLM inh – inhibitors of human Bloom syndrome helicase BLM. P54132. recombinant BLM DNA unwinding, fluorescence dequenching. Potency, µM (top dose mostly 56.1 µM), inactives show top-dose activity change, negative = inhibition, hits mostly inhibitors. 350,000 compounds, 0.2% hits. AID 2528;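 note: plate controls were vehicle for no effect and no enzyme for full effect; nearly all actives have a fitted effect of over 35% in size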
Target sequence (P54132 whole entry, looked up): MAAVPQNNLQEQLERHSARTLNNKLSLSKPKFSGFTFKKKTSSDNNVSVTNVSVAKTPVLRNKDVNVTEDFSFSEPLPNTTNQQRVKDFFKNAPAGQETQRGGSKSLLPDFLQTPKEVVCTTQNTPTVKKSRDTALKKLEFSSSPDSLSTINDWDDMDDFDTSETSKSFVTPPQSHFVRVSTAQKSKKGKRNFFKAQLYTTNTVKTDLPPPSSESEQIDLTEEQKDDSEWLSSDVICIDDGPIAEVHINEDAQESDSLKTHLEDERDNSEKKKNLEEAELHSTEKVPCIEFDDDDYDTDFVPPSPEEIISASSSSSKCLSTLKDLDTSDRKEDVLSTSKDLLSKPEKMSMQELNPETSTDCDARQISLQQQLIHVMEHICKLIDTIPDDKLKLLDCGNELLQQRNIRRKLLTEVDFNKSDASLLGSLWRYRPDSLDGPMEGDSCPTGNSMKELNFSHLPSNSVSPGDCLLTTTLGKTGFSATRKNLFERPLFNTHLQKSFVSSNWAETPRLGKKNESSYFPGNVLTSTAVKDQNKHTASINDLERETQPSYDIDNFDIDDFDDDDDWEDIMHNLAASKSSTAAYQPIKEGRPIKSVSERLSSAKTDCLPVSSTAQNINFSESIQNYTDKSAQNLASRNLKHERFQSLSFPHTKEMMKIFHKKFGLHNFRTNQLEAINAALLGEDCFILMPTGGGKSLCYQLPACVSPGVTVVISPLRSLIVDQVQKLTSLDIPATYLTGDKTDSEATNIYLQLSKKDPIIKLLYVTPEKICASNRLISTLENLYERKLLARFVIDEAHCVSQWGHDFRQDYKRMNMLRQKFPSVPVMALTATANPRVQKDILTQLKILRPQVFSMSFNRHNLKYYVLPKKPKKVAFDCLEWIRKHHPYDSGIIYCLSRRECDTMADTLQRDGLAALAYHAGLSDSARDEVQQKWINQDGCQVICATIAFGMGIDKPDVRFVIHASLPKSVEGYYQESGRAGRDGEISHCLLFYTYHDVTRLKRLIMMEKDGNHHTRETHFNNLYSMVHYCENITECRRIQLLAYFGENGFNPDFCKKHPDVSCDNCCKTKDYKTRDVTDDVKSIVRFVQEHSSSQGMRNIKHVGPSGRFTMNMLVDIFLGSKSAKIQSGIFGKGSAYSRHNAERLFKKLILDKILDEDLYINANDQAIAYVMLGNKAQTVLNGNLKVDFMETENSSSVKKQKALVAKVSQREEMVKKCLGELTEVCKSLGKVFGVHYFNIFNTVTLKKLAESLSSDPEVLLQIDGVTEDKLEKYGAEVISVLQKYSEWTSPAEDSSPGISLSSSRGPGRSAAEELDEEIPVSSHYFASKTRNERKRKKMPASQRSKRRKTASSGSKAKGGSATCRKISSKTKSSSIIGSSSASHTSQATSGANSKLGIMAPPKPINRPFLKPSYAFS
RGS4 inh – blocks human RGS4-accelerated GTP hydrolysis. Potency, µM (top dose mostly 114 µM), without a hit: at the top dose activity change, negative = inhibition, usual class: inhibitors. 390,000 compounds, 0.039% hits. P49798. Transcreener GDP fluorescence polarization, RGS4-accelerated GTP hydrolysis. AID 504845; note: nearly all actives have a fitted effect of over 75% in size
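MLSMR compounds (23 nl, pin-transferred) preincubated 10 min at room temperature with a 500nM (2x) first reagent, then RGS4 at 900nM (2x) plus Transcreener GDP mix added; fluorescence polarization (620/688 nm) read before and after 90 min at 30 °C.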
An asterisk follows results filed as active; i = inactive; ? = inconclusive; nt = no result shown; ! = repeats disagree; [ ] = dose if it differs, or a comment. Hits are enriched below; roughly 0.87% of the tested compounds scored in any of these assays. Calls come from the whole dose curve; as a rule, active = well fitted curve in the direction sought with a large enough effect; inconclusive = small, poorly fitted or top-dose-only effect, or another doubt; inactive = no such curve, though single readings can be large; an effect the other way counts as inactive or inconclusive. Unless noted, % is set by controls: 0 for no effect and ±100 for the full control effect; potency is the fitted concentration of half-maximal effect.

SMILES	APE1 inh	TDP1 inh	GCN5L2 inh	RECQ1 inh	BLM inh	RGS4 inh
Cc1cc(=O)oc2cc3c(cc12)CCCN3	-9%	nt	22µM*	nt	1%	-3%
CC1=C(O)C(=O)C=C2C1=CC=C1[C@]2(C)CC[C@@]2(C)C3C[C@](C)(C(=O)O)CC[C@@]3(C)CC[C@@]12C (stereo partly specified)	-1%	12%	13µM*	-12%	-18%	nt
Cc1cc(C)cc(-n2c(C)cc(/C=C3\C(=O)NC(=O)N(C)C3=O)c2C)c1	4%	0%	-3%	-8%	-10%	-6%
O=c1[nH]c(=S)n(-c2ccccc2)c(O)c1/C=N/N1CCCCC1c1cccnc1 (stereo unspecified)	?	6%	-18%	25µM*	-5%	-29%
CN(C)c1ccc(/C=C2/C(=O)NC(=O)N(Cc3ccco3)C2=O)cc1	28µM*	28µM*	-9%	?	-6%	?
Cc1cnc2c(C(=O)O)c(Cl)ccc2c1	-4%	9%	5%	-7%	2%	nt
Cc1cccc2c3c(ccc12)C1=C(C(=O)C3=O)[C@@H](C)CO1	-3%	18%	-8%	14%	-10%	nt
c1ccc(NNc2ccccc2)cc1	-1%	17%	nt	0%	nt	nt
Cc1cccc(C)c1[N+](=O)[O-]	2%	19%	nt	-2%	nt	nt
CCC1(C)OC(c2ccccc2)=C/C(=C/C=C2C(=O)NC(=O)NC2=O)O1 (stereo unspecified)	5%	3%	-1%	8.9µM*	-23%	6%[56.9 µM]
C[N+]1([O-])[C@@H]2CC(OC(=O)[C@@H](CO)c3ccccc3)C[C@@H]1[C@H]1O[C@H]12 (stereo partly specified)	nt	0%	10µM*!	-7%[25.9 µM]	-11%	nt
CC(=O)[O][Hg][c]1ccccc1	26%	32µM*	?	9%	5%	nt
CN(C)[C@@H]1C(=O)C(C(N)=O)=C(O)[C@@]2(O)C(=O)C3=C(O)c4c(O)cccc4[C@@](C)(O)C3C[C@@H]12 (stereo partly specified)	0%	nt	-9%	nt	nt	-12%
COc1cc2c(c(OC)c1OC)-c1ccc(OC)c(=O)cc1[C@H](NC(C)=O)CC2	-3%	6%	3%[21.4 µM]	-2%	2%	nt
O=C(O)c1cc[c]([Hg][Cl])cc1	17%	?	0.25µM*	-9%	nt	6.7µM*!
O=C(O)c1cccc(Cl)c1	-1%	6%	nt	1%	nt	nt
C[n+]1cc(P(=S)(c2ccccc2)c2ccccc2)n2ccccc21	nt	0%	nt	nt	nt	nt
CC(C)=CCCC1(C)C=Cc2c(O)c3c(c(CC=C(C)C)c2O1)OC12C(=CC4CC1C(C)(C)OC2(C/C=C(/C)C(=O)O)C4=O)C3=O (stereo unspecified)	1%	13%	32µM*	i	28µM*	nt
CS(=O)c1ccc(-c2nc(-c3ccc(F)cc3)c(-c3ccncc3)[nH]2)cc1 (stereo unspecified)	17%	13%	-5%	6%	4%	?
O=C1NC(=O)N(c2cccc(Cl)c2)C(=O)/C1=C\c1ccc(Sc2nc3ccccc3[nH]2)o1	?	nt	?	13µM*	-13%	?
O=c1c2ccccc2nc(/C=C/c2ccc(O)cc2)n1-c1ccc(O)cc1	26%	nt	0%	nt	-9%	-17%
O=C1NC(=O)N(Cc2ccco2)C(=O)/C1=C/c1ccc(-c2cccc([N+](=O)[O-])c2)o1	28µM*	nt	20µM*	?	?	?
CN(C)C1C(=O)C(C(N)=O)C(=O)C2(O)C(=O)C3C(=O)c4c(O)cccc4C(C)(O)C3C(O)C12 (stereo unspecified)	nt	?	10µM*	i	-5%	nt
O=C1c2ccccc2C(=O)c2ccccc21	-4%	2%	3%	-9%	2%	nt
CC[n+]1c(-c2ccccc2)c2cc(N)ccc2c2ccc(N)cc21	32µM*!	9%	?	32µM*!	?	-7%
SMILES	APE1 inh	TDP1 inh	GCN5L2 inh	RECQ1 inh	BLM inh	RGS4 inh
CCN1C(=O)C(=C2C=C(C)N(Cc3ccco3)C(C)=C2)C(=O)N(CC)C1=S	-3%	-1%	-6%	-3%	-5%	3%
CC(C)=CCCC1(C)C=Cc2c(O)c3c(c(CC=C(C)C)c2O1)OC12C(=CC4CC1C(C)(C)OC2(C/C=C(/C)C(=O)O)C4O)C3=O (stereo unspecified)	1%	12%[56.1 µM]	13µM*	-11%	22µM*	nt
O=C(O)c1cc(Oc2ccc([N+](=O)[O-])cc2)cc(Oc2ccc([N+](=O)[O-])cc2)c1	-5%	10%	?	-11%	-3%	nt
CN(C)[C@@H]1C(=O)C(C(N)=O)=C(O)[C@@]2(O)C(=O)C3=C(O)c4c(O)cccc4[C@@](C)(O)[C@H]3[C@H](O)[C@@H]12	7.9µM*!	nt	28µM*!	11µM*!	-17%	?
CC(C)N1C(=O)/C(=C/C=C/c2ccco2)C(=O)N(Cc2ccco2)C1=O	?	6%	?	10µM*	?	-23%[11.4 µM]
COc1ccc(/C=C2/C(=O)N(Cc3ccco3)C(=O)N(C(C)C)C2=O)cc1	22µM*	-13%	?	25µM*	-22%	?
Nc1ncnc2c1ncn2[C@@H]1O[C@H](COP(=O)(O)OP(=O)(O)OP(=O)(O)O)[C@H]2OC3(O[C@H]21)C([N+](=O)[O-])=CC(=[N+]([O-])[O-])C=C3[N+](=O)[O-] (stereo partly specified)	1%	-6%	-7%	21%	35%	nt
Brc1c(Br)c(Br)c2n[nH]nc2c1Br	-7%	8%[56.1 µM]	28µM*	?	?	?
O=c1c2ccccc2nc(/C=C/c2ccc(O)cc2)n1-c1cccc(O)c1	?	?	?	-13%	25µM*	-2%
Cc1cc(C)cc(OCCOc2cccc(C=C3C(=O)NC(=O)NC3=O)c2)c1	17%	79µM*	-9%	nt	-7%	?
Cc1cc(I)ccc1Nc1c(C(=O)NOCC2CC2)cc(F)c(F)c1F	-6%	16%	13%	-4%	-15%	nt
CN(C)c1ccc(/C=C2\C(=O)NC(=O)N(CCc3ccc(F)cc3)C2=O)cc1	1%	-2%	-8%	i	-4%	?
N[C@@H](Cn1ccc(=O)n(Cc2ccc(C(=O)O)cc2)c1=O)C(=O)O	6%	-12%[56.1 µM]	-17%	0%	1%	8.4µM*
CCN(CC)c1ccc(/C=C2/C(=O)NC(=O)N(Cc3ccco3)C2=O)cc1	?	?	1%	32µM*	-1%	?
CN(C)[C@@H]1C(=O)C(C(N)=O)=C(O)[C@@]2(O)C(=O)C3=C(O)c4c(O)ccc(Cl)c4[C@@](C)(O)[C@H]3C[C@@H]12	45%	nt	-18%	nt	-6%	-10%
Cc1cn([C@H]2C[C@H](O)[C@@H](CO)O2)c(=O)[nH]c1=O	?	3%	-3%	-2%	0%	i
C=CCN1C(=O)/C(=C/c2cccs2)C(=O)NC1=S	3%	3%	29%	-15%	0%	?
N[C@@H](Cc1cc(I)c(O)c(I)c1)C(=O)O	0%	0%	?	?	0%	-47%
